# Results taken from ChEMBL document CHEMBL4888484, “Replenishing the malaria drug discovery pipeline: Screening and hit evaluation of the MMV Hit Generation Library 1 (HGL1) against asexual blood stage Plasmodium falciparum ,using a nano luciferase reporter read-out” (2022).
# Hit rate of the full screen: of about 4,800 compounds, about 410 (8.5%) showed an effect of 50% or more. This is one part of a sample in which strong results are shown more often than they occur.
# Test system: Plasmodium falciparum
# Test: Confirmatory screen in NF54 pLDH assay, in single point, at 2uM, 72h
# Format: functional, Erythrocyte
# Details: timepoint 72 hour
row,SMILES,% Inhibition
1,Cc1noc(C)c1CN1CCCN(C(=O)c2n[nH]c3ccccc23)CC1,7%
2,COc1ccccc1Cn1cnc2c1c(=O)n(C1CCCCC1)c(=O)n2-c1ccccc1Cl,90%
3,Cc1nn(C)c(NC(=O)CCc2c[nH]cn2)c1C,-7%
4,O=C([C@@H]1CCCN1c1ncc(C(F)(F)F)cc1Cl)N1Cc2ccccc2C1,-18%
5,Cc1cc(S(=O)(=O)NC[C@H]2CCCCN2)sc1C,-6%
6,Cc1cc(C)n(-c2nnc(-c3ccccc3)c(-c3ccccc3)n2)n1,10%
7,COc1ccccc1N(CC(=O)NCCN1CCOCC1)S(=O)(=O)c1ccc(C)cc1,7%
8,Cc1nn(C)c(N)c1C(=O)N(C1CCC1)C1CCC1,-16%
9,CCc1nc2cc(N3CCC(C(=O)Nc4ccc5c(c4)OCO5)CC3)cnc2nc1CC,8%
10,Cc1[nH]ccc1C(=O)N1CC[C@]2(CCN(C(=O)OC(C)(C)C)C2)C1,13%
11,O=C(Nc1ccc(N2CCCCCC2)cc1C(=O)O)c1ccc(Cl)cc1,9%
12,CCc1cc(C(=O)N2CCC[C@H](C)C2)c2c(C3CC3)nn(-c3ccccc3)c2n1,4%
13,O=c1[nH]nc(-c2ccc3c(c2)CCC3)c2ccccc12,-1%
14,COc1ccc(NC(=O)Cn2cnc3nc(N4CCOCC4)ncc3c2=O)cc1,15%
15,CCc1ncsc1C(=O)OCC1(C#N)CCOCC1,-2%
16,c1ccc(-c2c[nH]c([C@H]3CCCN(c4ncnc5[nH]ncc45)C3)n2)cc1,-7%
17,CCCC[C@H](CC)C(=O)Nc1c(C)cccc1CC,-8%
18,CN(Cc1cnn(-c2ccccc2)n1)c1ncnc2[nH]ncc12,10%
19,Cc1ccc(-c2nn(Cn3nc(C)c(Cl)c3C)c(-c3ccc(C)cc3)c2Br)cc1,-12%
20,COc1cccc2c(N3CC[C@]4(CNC(=O)C4)C3)nccc12,2%
21,O=S(=O)(NC1CC(c2ccc(F)c(Cl)c2)C1)C1CC1 (configuration not stated),7%
22,Cc1ccc(S(=O)(=O)c2c(NS(=O)(=O)c3ccccc3)n(CCc3ccccc3)c3nc4ccccc4nc23)cc1,102%
23,CCCN1CCC(NCc2ccc(-c3cccc(Cl)c3Cl)o2)CC1,98%
24,COc1ccc(C(=O)N(C(=O)c2ccc(OC)cc2)c2c3c(nc4ccccc24)CCCC3)cc1,61%
25,Nc1ccnc(OCc2ccccc2)n1,-16%
26,COc1ccc(-c2nccn3cc(C(=O)N4CCCCCC4)nc23)cc1,4%

row,SMILES,% Inhibition
1,O=c1[nH]c(=O)n(Cc2cc(Cl)cc3c2OCOC3)cc1Cl,12%
2,Cc1ccn(Cc2nc(N)nc(N(C)C)n2)c(=O)c1C#N,4%
3,COc1cccc(NC(=O)N2C[C@@H]3C[C@H](NS(C)(=O)=O)[C@H]2C3)c1,8%
4,Cc1nsc2ncn(C[C@H](O)COCc3ccco3)c(=O)c12,8%
5,C[C@@H](C(=O)NCCN1CCCCC1)N1C(=O)COc2ccc(C(=O)COc3ccccc3Cl)cc21,-20%
6,Cc1ccn2c(CN3CCN([C@H]4CCN(Cc5ccccc5)C4)CC3)c(C)nc2c1,9%
7,CCN1CCN(C(=O)c2ccccc2N2CCC(NC(=O)c3cccc(Br)c3)CC2)CC1,40%
8,Cc1ccccc1CC(=O)Nc1ccc(-c2nc3ncccc3o2)cc1,5%
9,Cc1ccc(S(=O)(=O)N(CC(=O)NC2CCN(C)CC2)c2cccc(Cl)c2)cc1,2%
10,CCn1ncc(C(=O)n2nc(C)cc2C)c1C,10%
11,Cc1cc(C)n(C(=O)CNC(=O)c2ccccn2)n1,14%
12,Cc1ccc(NC(=O)c2c(Cl)cccc2Cl)c2c1CC(C)(C)O2,-21%
13,C#CCN(C(=O)NC1CCN(C(C)=O)CC1)C1CCCC1,-12%
14,CCn1c(=O)c(N2CCC(C(=O)N3CCN(c4ccccc4F)CC3)CC2)nc2cccnc21,-9%
15,C[C@H]1CCN(c2nc(-c3ccccn3)nc3c2CCC3)C1,93%
16,CCn1ccnc1C(=O)Nc1ccc(OC)nc1,7%
17,CC(=O)c1cccc(NC(=O)Cn2c(=O)n(CCc3ccccc3)c(=O)c3ccccc32)c1,10%
18,COc1cc(C(C)(C)C)c(OCC(=O)N(c2ccccc2)c2ccccc2)cc1C(C)(C)C,7%
19,Clc1cccc(-c2c[nH]c([C@@H]3COCCN3C3CCOCC3)n2)c1,-16%
20,Cn1n[n+](CCCCC(Cl)(Cl)Cl)c2ccccc21,52%
21,COc1ccc([C@@H]2C(C#N)(C#N)C23C(=O)CC(C)(C)CC3=O)cc1,-12%
22,COc1cccc(CNCc2ccc3c(c2)OCO3)c1OCc1ccc(Cl)cc1Cl,10%
23,COc1cccc(CNC(=O)Cn2c(=O)n(C)c(=O)c3c2c(-c2ccccc2)cn3C)c1OC,-10%
24,Cc1cc(CNC(=O)c2csc(=O)[nH]2)n(C)n1,12%
25,COc1ccc2cc3n(c2c1)C[C@](C(=O)NC1CCCCCC1)(c1ccccc1)N(Cc1ccc(OC(C)C)cc1)C3=O,-23%
26,Cc1cccc(C)c1Oc1ccccc1NC(=O)CCc1nnc[nH]1,4%

row,SMILES,% Inhibition
1,CCOc1ccc(C(=O)N2CCN(c3nnc4ccccn34)CC2)cc1,8%
2,Cc1nc2cc3c(cc2n1CC(=O)Nc1ccc(Cl)cc1)OCCCO3,15%
3,Cc1nn(Cc2ccccc2)c(=O)n1-c1ccc(OCc2ccccc2)cc1,-14%
4,Cc1cc(NC(=O)c2ccc(COc3ccc4ccccc4c3)o2)nn1C,13%
5,CN(C)CCCNCc1ccc(Cl)cc1Cl,-7%
6,CCc1ccc(NC(=O)c2sc3nc(C)c(C(=O)Nc4ccc(C)cc4C)c(-c4ccccc4Cl)c3c2N)cc1,5%
7,O=S(=O)(Nc1nncs1)c1cccs1,-10%
8,COc1cccc(CNCCCN2CCOCC2)c1OCc1ccc(F)cc1Cl,1%
9,CC12CN(S(=O)(=O)c3ccc4c(c3)OCCO4)C3(C(=O)OCc4ccccc4)CC1CCC23C (configuration not stated),64%
10,COC(=O)[C@@H]1[C@@H](NC(=O)C2CCCC2)CCN1C(C)=O,1%
11,CCCCN(CC)c1ncc(C(=O)Nc2ccc(OCC)cc2)c(N)n1,15%
12,Clc1cc(CN2CC[C@@]3(CCCOC3)C2)ccc1OCCN1CCOCC1,11%
13,Oc1cccc(CN2CCC3(CC2)C[C@H](c2ccccc2)CN(C2CC2)C3)c1,29%
14,COc1cccc(CNC(C)(C)C)c1OCC(=O)NC(C)(C)C,-4%
15,Cc1ccc(OCCNc2cc([C@H]3C[C@H](N)C3)nc(C3CC3)n2)cc1C,25%
16,Oc1ccc(-c2nnc(-c3ccc(O)cc3)nn2)cc1,22%
17,Cc1csc(NC(=O)NCCc2cc(F)cc3c2OCOC3)n1,-14%
18,Cc1cc(C)n(-c2ccc(N3CC4CCC3C4)nc2)n1 (configuration not stated),-2%
19,COc1ccc(-c2nnc(COc3ccc(-c4ccccc4)cc3)s2)cc1,-10%
20,CCc1nnc2c(S(=O)(=O)Nc3cc(F)cc(F)c3)cccn12,9%
21,COc1ccc(C(=O)CN2C=CCC=C2c2nc(-c3ccc(Cl)cc3)cs2)cc1,73%
22,Cc1cccc([C@@H](NC(=O)Nc2ncco2)C(F)(F)F)c1,-15%
23,Cc1cc2c(OC[C@@H](O)CN3CCOCC3)cccc2[nH]1,-7%
24,CCCN(CC(=O)O)S(=O)(=O)c1cccc(C)c1Br,-23%
25,CCc1ccc(C2=C[C@@H](c3cccc(OC)c3)n3ncc(C(=O)Nc4ccc(C)cc4)c3N2)cc1,70%
26,C[C@@H](C(=O)Nc1cccc2ccccc12)N1CCCCC1,7%

row,SMILES,% Inhibition
1,O=C(c1cncc(Br)c1)N1CC[C@H](c2nc(C3CCOCC3)no2)C1,10%
2,CC(C)N1CCN(C(=O)CN2N=C(c3nc(-c4ccccc4)no3)CCC2=O)CC1,2%
3,CN1CCN(c2c(F)cc3c(=O)c(C(=O)O)cn(-c4ccc(OC5CC6CCC5(C)C6(C)C)c(F)c4)c3c2F)CC1 (configuration not stated),-4%
4,CC1(C)C(NCC(O)COc2ccc(F)c(F)c2)[C@@H]2CCC[C@@H]21 (some centres not stated),75%
5,Cc1nc(-c2ccccc2)cc2nn(CC(=O)NC3CCCCC3)c(=O)n12,-8%
6,O=C(Cn1c(=O)n(-c2cc(F)cc(F)c2)c(=O)c2sccc21)NCc1ccc(F)cc1F,-2%
7,O=c1[nH]cnc2c1nc(N1CCCCC1)n2C1OC(CO)C(O)C1O (configuration not stated),3%
8,O=C(Nc1ccccc1-n1ccnc1)c1cnccn1,-7%
9,Fc1ccc(-c2cc3c(N4CCCCC4)nccn3n2)cc1,12%
10,COc1ccccc1N1CCN(CC(=O)Nc2c3c(nc4ccccc24)N(c2cccc(C)c2)CC3)CC1,-24%
11,O=S(=O)(c1ccc(Cl)cc1)n1ccc(C2CC2)n1,4%
12,CCC(C)(C)C(=O)N1CCC[C@@H]1CCc1ncc(C)n1C(C)C,14%
13,CCCOC(=O)c1cc(NC(=O)c2ccc3ccccc3c2)ccc1N1CCOCC1,-11%
14,CC(C)(C)c1noc(OCc2cccc(C#N)c2)n1,14%
15,CC1CN(C)C(C)c2c1oc1ccc(N)cc21 (configuration not stated),-17%
16,Cc1nn(-c2ncc(C(F)(F)F)cc2Cl)c(=O)n1-c1ccc(OCc2ccccc2)cc1,-12%
17,CCOc1cccc2c1OC1(C)C(C(=O)Nc3ccc(C)cc3C)C2NC(=O)N1c1ccccc1 (configuration not stated),-7%
18,COc1cc(=O)c(C(=O)N2CCCCCC2)nn1-c1ccc(F)c(F)c1,10%
19,COc1cccc(N2C(=O)N[C@H](C)C2=O)c1,15%
20,Cc1nccc(O[C@H]2CCCN(C(=O)CN3CCN(c4ccccc4)C3=O)C2)n1,9%
21,CCc1cccc(NC(=O)Cn2ccc3ccc(-c4nnc(C)o4)cc32)c1,89%
22,O=C(Nc1ccsc1C(=O)NCc1cc(F)cc(F)c1)c1cnccn1,13%
23,COc1cc(C)c2[nH]c3c(c(=O)c2c1)CN(CC(=O)Nc1ccc(C)c(F)c1)CC3,8%
24,CCOc1ccc(NC(=O)c2cn3nc(-c4ccc(OCC)cc4)cc3nc2C2CCN(C(=O)OC(C)(C)C)CC2)cc1,16%
